Source: PubChem (National Center for Advancing Translational Sciences (NCATS))
MCF10A rerep = inducers of DNA re-replication in MCF 10A breast cells | MCF 10A DNA re-replication, Hoechst nuclear intensity, 48 h | AID 624296 | Potency, µM (doses to about 46.1 µM), actives largely listed as activators | hit rate 2.9% among 350,000; further: nearly all actives have a fitted effect of over 50% in size
RORg inh = inhibitors of mouse ROR gamma transcriptional activity | Drosophila S2 Gal4-RORgamma UAS-luciferase reporter, 20 h | Potency, µM (titrated, usually from 53.6 µM), usual class: inhibitors | hit rate 5.4% among 310,000 | AID 2551; further: nearly all actives have a fitted effect of over 60% in size
Target sequence (P51450 whole entry, looked up, the tested form may be a part): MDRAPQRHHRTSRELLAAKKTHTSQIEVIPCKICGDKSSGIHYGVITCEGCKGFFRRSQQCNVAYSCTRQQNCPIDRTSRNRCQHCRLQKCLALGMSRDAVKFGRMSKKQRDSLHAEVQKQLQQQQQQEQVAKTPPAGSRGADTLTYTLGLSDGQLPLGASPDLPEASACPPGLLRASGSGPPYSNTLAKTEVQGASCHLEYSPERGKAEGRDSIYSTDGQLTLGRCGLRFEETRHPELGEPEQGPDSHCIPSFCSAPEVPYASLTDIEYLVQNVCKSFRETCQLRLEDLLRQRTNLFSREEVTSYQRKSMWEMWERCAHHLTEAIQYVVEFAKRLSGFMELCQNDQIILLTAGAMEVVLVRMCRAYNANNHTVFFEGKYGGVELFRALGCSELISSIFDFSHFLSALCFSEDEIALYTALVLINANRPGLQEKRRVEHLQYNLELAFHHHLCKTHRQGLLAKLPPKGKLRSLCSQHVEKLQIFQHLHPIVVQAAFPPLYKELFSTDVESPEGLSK
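Read-out: Photinus luciferase luminescence; inhibitors lower reporter signal. Insect Schneider cells with Gal4-ROR gamma fusion under metallothionein promoter, UAS reporter; 700 uM final copper sulfate induction, 20 hr, ambient temperature.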
BCR signal inh = inhibitors of chronic active B-cell receptor signaling. hit rate 0.05% among 340,000. Potency, µM (doses to about 46.1 µM), usual class: inhibitors. ABC-DLBCL IkBa-CBG/CBR reporter, luminescence ratio, 4 h; active means well fitted inhibition curve with a large enough effect in the signal ratio, with a control signal flat, not every such curve was filed as active; inconclusive means small, poorly fitted or top-dose-only effect, or effect the other way, or a change in a side signal; the % refers to the signal ratio
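Doxycycline induced both beetle luciferases in TMD8 lymphoma cells; IKK-driven degradation limits the IkappaBalpha-fused green signal, while red luminescence normalises for cell number and nonspecific effects. Compounds tested up to 46 uM, 4 hrs.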
SW480 rereplic = induces DNA re-replication in SW480 colon adenocarcinoma cells; Potency, µM (doses to about 46.1 µM), hits mostly activators; AID 624297; hit rate 1.8% among 340,000; SW480 DNA re-replication, Hoechst DNA content imaging, 48 h; further: nearly all actives have a fitted effect of over 55% in size
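250 cells/well; 23 nL cpd via pin tool; 48 hr, 37 C, 5% CO2; Hoechst 40 min; imager read of total nuclear intensity, ex 405/em 500-530 nm.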
VP16 counter = Gal4-VP16 reporter inhibition counter-screen; Drosophila S2 Gal4-VP16 UAS-luciferase, luminescence, 20 h; Potency, µM (series often up to 53.6 µM), actives largely listed as inhibitors; hit rate 3.5% among 310,000; AID 2546;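 further: Gal4-VP16 expression switched on by copper sulfate through the metallothionein promoter; nearly all actives have a fitted effect of over 50% in size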
Giardia kill = Giardia lamblia killing; Giardia lamblia trophozoite viability; activity change, % at 7.66 µM, hits read low; hit rate 0.15% among 340,000; in the data active means activity change below about -80%; inconclusive means between about -30% and that limit;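 further: parasites exposed to compound for two days anaerobically before the ATP read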
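Compounds were tested on trophozoites seeded at 100 cells/well and held 48 hrs at 37 deg C anaerobically. An ATP-based luminescent kit measured the remaining live cells.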
Large screens that a line does not name were inactive. Compounds with a hit are over-represented: about 8.3% of the library has one in this group of screens. Unless noted, the call rests on the fitted dose curve; in most records, active means well fitted curve in the direction sought with a large enough effect; inconclusive means small, poorly fitted or top-dose-only effect, or another doubt; inactive means no such curve, though single readings can be large; an effect the other way counts as inactive or inconclusive.

CNC(=S)NCCCc1ccccc1	RORg inh 16µM, VP16 counter inconclusive
CCCCN(C)C(=O)C1CCC(CNS(=O)(=O)c2ccc3c(c2)CC(C)N3C(=O)C2CC2)CC1 (centres undefined)	MCF10A rerep inconclusive, RORg inh inconclusive, VP16 counter inconclusive
O=[N+]([O-])/C=C/c1cn(Cc2ccccc2)c2ccccc12	MCF10A rerep inconclusive, BCR signal inh inconclusive, SW480 rereplic inconclusive
NS(=O)(=O)c1ccc(CCNC(=S)NC2CCCC2)cc1	BCR signal inh inconclusive
CCCN1CNc2c(c(=O)[nH]c(=S)n2CCc2ccccc2C)C1	none (no result: MCF10A rerep, RORg inh, BCR signal inh, SW480 rereplic, VP16 counter)
CCCCN(C(=O)c1ccc(S(=O)(=O)N2CCCC2)cc1)C1CCS(=O)(=O)C1 (centres undefined)	none (no result: RORg inh, VP16 counter)
O=C(NC1CCCCC1)N1CCN(c2nc(-c3ccccc3)cs2)CC1	MCF10A rerep inconclusive, RORg inh 11µM, VP16 counter inconclusive
O=C(Cn1cnc2c(OCc3ccccc3)ncnc21)N[C@H](CO)Cc1cc2ccccc2[nH]1	none (no result: RORg inh, VP16 counter)
O=C(Nc1ccc(NC(=S)NC(=O)c2cccs2)cc1)c1ccco1	RORg inh 11.2µM, BCR signal inh inconclusive
CCOc1ccc(/C=C2\SC(=S)N(CCCC(=O)NCCCN3CCOCC3)C2=O)cc1	MCF10A rerep inconclusive, RORg inh 0.398µM, BCR signal inh inconclusive, SW480 rereplic 16.4µM, VP16 counter 0.891µM
C=CCc1cc(C=O)cc(OC)c1OCc1ccc(C(=O)O)cc1	none
Cc1cccc(/C=N/NC(=O)c2ccc3c(c2)OCCO3)c1O	RORg inh 3.5µM, BCR signal inh inconclusive, VP16 counter 2.5µM (no result: MCF10A rerep, SW480 rereplic, Giardia kill)
COc1cc(C(=O)O[C@@H]2CC3CC[C@]2(C)C3(C)C)ccc1O	none (no result: MCF10A rerep, BCR signal inh, SW480 rereplic, Giardia kill)
CCOc1ccc2nc(NC(=O)C3=NN(c4ccccc4)C(=O)CC3)sc2c1	MCF10A rerep inconclusive, RORg inh 2.82µM
NC1=NC[C@H](c2ccccc2)N1CCCCC1CCCCC1	none
O=C(c1nn2c(C(F)(F)F)cc(-c3cccs3)nc2c1Br)N1CCCc2ccccc21	MCF10A rerep inconclusive, BCR signal inh inconclusive, SW480 rereplic inconclusive
O=C(CSc1nnc(-c2ccncc2)n1CCc1ccccc1)N1CCCC1	none (no result: MCF10A rerep, SW480 rereplic, Giardia kill)
Cc1cccc(N2CCN(C(=S)Nc3ccc4nc(N5CCN(C)CC5)cc(C)c4c3)CC2C)c1 (centres undefined)	MCF10A rerep 18µM, RORg inh inconclusive, SW480 rereplic 18µM, VP16 counter inconclusive, Giardia kill -89
CS(=O)(=O)c1ccc2nc(NC(=O)c3ccccc3)sc2c1	RORg inh 11µM, BCR signal inh inconclusive, VP16 counter inconclusive
COc1ccccc1NC(=O)N1CCC(c2nc3cc(C)c(C)cc3[nH]2)CC1	MCF10A rerep 3.66µM, BCR signal inh 18.4µM, SW480 rereplic 5.8µM
Cc1nn(-c2ccccc2)c2sc(C(=O)NC3CC3)cc12	MCF10A rerep 12µM
Cc1nn(-c2ccccc2)cc1/C=N/NC(=O)c1cccs1	MCF10A rerep inconclusive, RORg inh inconclusive, VP16 counter inconclusive
O=C(CSc1cccc2cccnc12)N1CCCC1	MCF10A rerep 11.6µM, SW480 rereplic inconclusive (no result: VP16 counter)
COc1ccc(/C=C/c2nc3ccccc3n2Cc2ccccc2OC)cc1	MCF10A rerep 16.4µM, RORg inh 14.1µM, BCR signal inh inconclusive, SW480 rereplic inconclusive
CCNC(=O)NC(=O)CSc1ccc(S(=O)(=O)N2CCCCC2)cn1	BCR signal inh inconclusive (no result: RORg inh, VP16 counter)
CS(=O)(=O)/C(C#N)=C\c1cnc(S(=O)(=O)c2ccccc2)s1	RORg inh 10µM, BCR signal inh inconclusive, VP16 counter 7.9µM (no result: MCF10A rerep, SW480 rereplic, Giardia kill)
NNC(=O)CSc1cccc2cccnc12	none
Cc1ccc(C)c(N2CCN(S(=O)(=O)c3cc4c(cc3Cl)NC(=O)CO4)CC2)c1	none
CC(C)(C)N=C1NN=C(c2cc3ccccc3o2)CS1	MCF10A rerep inconclusive, RORg inh 6.3µM, BCR signal inh inconclusive, SW480 rereplic 12µM, VP16 counter inconclusive
